From the supplement of paper PMC4166925
± gives the standard deviation of the averaged measurements. The full ranking holds about 33,000 sequences; the median of “E-score (dimensionless, -0.5 to 0.5)” is about -0.049, and the highest 2% start at about 0.37. The sample holds the highest values, similar sequences and a random draw of the others, so the mix is not that of the screen.
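Note: 200 nM protein in PBS on universal arrays averaged over duplicate arrays.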

These sequences were tested on T1, PmTbr T-box DNA-binding domain (GST fusion) (assay: PBM E-score of 8-mer (E-score (dimensionless, -0.5 to 0.5)); Tbr is Tbrain of the sea star Patiria miniata (Pm) or the sea urchin Strongylocentrotus purpuratus (Sp); higher = stronger binding preference). Settings: the construct has about 5 more residues each side.
T1 sequence: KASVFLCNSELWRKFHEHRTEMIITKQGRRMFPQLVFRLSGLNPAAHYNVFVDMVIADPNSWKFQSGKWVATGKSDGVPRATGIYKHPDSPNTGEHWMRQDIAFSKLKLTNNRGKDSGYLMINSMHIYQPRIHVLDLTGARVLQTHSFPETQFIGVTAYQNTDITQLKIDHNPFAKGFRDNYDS
Description: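 Universal protein-binding microarray (Agilent AMADID 016060, 60-bp probes with a 35-bp variable region) incubated with 200 nM GST-fused Patiria miniata Tbr T-box DNA-binding domain (residues 272-466) in PBS pH 7.5. Scored for every ungapped 8-mer (given with its reverse complement) by the Universal PBM Analysis Suite as E-score (modified Wilcoxon-Mann-Whitney enrichment, range -0.5 to 0.5; >0.45 counts as bound) and Z-score of median probe intensity. Two replicate arrays (datasets 1 and 2).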
In the case of CAGATGAC, the “PBM E-score of 8-mer” value is reported as -0.0423 ± 0.069.
CACACCCA was tested, and the “PBM E-score of 8-mer” value was 0.423 ± 0.012.
ATACTTAA was tested, and the “PBM E-score of 8-mer” value was -0.187 ± 0.096.
For CACCTGCG, the “PBM E-score of 8-mer” value was 0.429 ± 0.019.
In the case of CTGGCTTA, the “PBM E-score of 8-mer” value is reported as -0.275 ± 0.025.
With ATGTAGAC the “PBM E-score of 8-mer” value was -0.237 ± 0.043.
With GGTTCGAC the “PBM E-score of 8-mer” value was 0.0606 ± 0.091.
GCTCACAA was tested, and the “PBM E-score of 8-mer” value was 0.132 ± 0.037.
ATCACACG was tested, and the “PBM E-score of 8-mer” value was 0.39 ± 0.0083.
In the case of ATAGTAAG, the “PBM E-score of 8-mer” value is reported as -0.216 ± 0.029.
With AGATGGAC the “PBM E-score of 8-mer” value was -0.281 ± 0.02.
TGTCGACA was tested, and the “PBM E-score of 8-mer” value was 0.371 ± 0.0078.
ACAGCCTC was tested, and the “PBM E-score of 8-mer” value was -0.206 ± 0.14.
With AATGTCAA the “PBM E-score of 8-mer” value was 0.0345 ± 0.052.
In the case of CCTTAACG, the “PBM E-score of 8-mer” value is reported as 0.00703 ± 0.089.
ACACACAA was tested, and the “PBM E-score of 8-mer” value was 0.0649 ± 0.066.
With CAGACCCA the “PBM E-score of 8-mer” value was -0.0557 ± 0.00088.
ACTATGCT was tested, and the “PBM E-score of 8-mer” value was 0.00416 ± 0.025.
In the case of CCGCATAG, the “PBM E-score of 8-mer” value is reported as -0.047 ± 0.042.
TCACAACA was tested, and the “PBM E-score of 8-mer” value was 0.384 ± 0.00069.
In the case of CCACCTGC, the “PBM E-score of 8-mer” value is reported as 0.299 ± 0.02.
In the case of ATGGCACA, the “PBM E-score of 8-mer” value is reported as 0.103 ± 0.0048.
For GGCGCGAA, the “PBM E-score of 8-mer” value was 0.4607 ± 0.0017.
CGCCTGAG was tested, and the “PBM E-score of 8-mer” value was 0.0681 ± 0.047.
In the case of GTCGCGAA, the “PBM E-score of 8-mer” value is reported as 0.33 ± 0.02.
CTGGGCCA was tested, and the “PBM E-score of 8-mer” value was -0.217 ± 0.042.
For CCCACCTA, the “PBM E-score of 8-mer” value was 0.184 ± 0.016.
For CCTAAAAC, the “PBM E-score of 8-mer” value was -0.00751 ± 0.035.
In the case of GCATATAC, the “PBM E-score of 8-mer” value is reported as -0.081 ± 0.0014.
In the case of CAACTCTG, the “PBM E-score of 8-mer” value is reported as 0.16 ± 0.08.
For ATGACCAG, the “PBM E-score of 8-mer” value was -0.119 ± 0.011.
In the case of CCATACTC, the “PBM E-score of 8-mer” value is reported as 0.0602 ± 0.026.
For ATTGACAC, the “PBM E-score of 8-mer” value was 0.412 ± 0.0065.
For CCACACCG, the “PBM E-score of 8-mer” value was 0.134 ± 0.063.
With CTAGGCCC the “PBM E-score of 8-mer” value was -0.274 ± 0.082.
For CAATCGCC, the “PBM E-score of 8-mer” value was -0.0698 ± 0.068.
For ATGACGAA, the “PBM E-score of 8-mer” value was -0.065 ± 0.04.
CGGTCTTA was tested, and the “PBM E-score of 8-mer” value was -0.0111 ± 0.035.
For AGTTCTTG, the “PBM E-score of 8-mer” value was -0.0105 ± 0.0029.
For AGCTGTCA, the “PBM E-score of 8-mer” value was 0.3661 ± 0.003.
With CAGGTAGC the “PBM E-score of 8-mer” value was -0.062 ± 0.011.
In the case of ACAGATGA, the “PBM E-score of 8-mer” value is reported as 0.00068 ± 0.05.
For AGTAGAGC, the “PBM E-score of 8-mer” value was 0.00365 ± 0.047.
For AGTGAGAG, the “PBM E-score of 8-mer” value was 0.312 ± 0.022.
In the case of CTAGCACC, the “PBM E-score of 8-mer” value is reported as 0.449 ± 0.006.
For ATCGCGAC, the “PBM E-score of 8-mer” value was 0.26 ± 0.021.
In the case of AACACCGC, the “PBM E-score of 8-mer” value is reported as 0.287 ± 0.0081.
GCGTGTTA was tested, and the “PBM E-score of 8-mer” value was 0.336 ± 0.036.
For GGTGTAAA, the “PBM E-score of 8-mer” value was 0.418 ± 0.0026.
In the case of CGGTGTCA, the “PBM E-score of 8-mer” value is reported as 0.4 ± 0.012.
ACAAGACC was tested, and the “PBM E-score of 8-mer” value was 0.0576 ± 0.017.
In the case of ACAGCTAC, the “PBM E-score of 8-mer” value is reported as 0.115 ± 0.032.
For GTAGGAAA, the “PBM E-score of 8-mer” value was -0.0915 ± 0.041.
In the case of GCGTGAGA, the “PBM E-score of 8-mer” value is reported as 0.368 ± 0.021.
CTGACTCC was tested, and the “PBM E-score of 8-mer” value was -0.143 ± 0.047.
In the case of ACCCCAGT, the “PBM E-score of 8-mer” value is reported as -0.138 ± 0.1.
With CTACAGAG the “PBM E-score of 8-mer” value was -0.187 ± 0.022.
With CCGGTTGC the “PBM E-score of 8-mer” value was -0.0645 ± 0.0032.
For GGCATGAA, the “PBM E-score of 8-mer” value was -0.0787 ± 0.006.
In the case of ATTGCACG, the “PBM E-score of 8-mer” value is reported as 0.152 ± 0.033.
CTGCCACA was tested, and the “PBM E-score of 8-mer” value was 0.226 ± 0.014.
AGGTTTGG was tested, and the “PBM E-score of 8-mer” value was -0.19 ± 0.043.
In the case of CCCATCCG, the “PBM E-score of 8-mer” value is reported as -0.108 ± 0.058.
For ACTGTGAC, the “PBM E-score of 8-mer” value was 0.239 ± 0.026.
In the case of GGCATTAA, the “PBM E-score of 8-mer” value is reported as -0.146 ± 0.0047.
In the case of GACCTGCC, the “PBM E-score of 8-mer” value is reported as 0.148 ± 0.0062.
For CGTGACCA, the “PBM E-score of 8-mer” value was 0.259 ± 0.018.
CGCTGTTA was tested, and the “PBM E-score of 8-mer” value was 0.0368 ± 0.0067.
ACAGGTGA was tested, and the “PBM E-score of 8-mer” value was 0.406 ± 0.0049.
With CCCACAGG the “PBM E-score of 8-mer” value was 0.0869 ± 0.067.
For CCTTGGGC, the “PBM E-score of 8-mer” value was -0.035 ± 0.01.
For GCTGACCC, the “PBM E-score of 8-mer” value was -0.159 ± 0.14.
For CAAGCACC, the “PBM E-score of 8-mer” value was 0.129 ± 0.016.
AGGTGTAA was tested, and the “PBM E-score of 8-mer” value was 0.47639 ± 0.00041.
For CCACTTCG, the “PBM E-score of 8-mer” value was 0.254 ± 0.028.
For GTGCGATA, the “PBM E-score of 8-mer” value was 0.4351 ± 0.0025.
For CAACACGC, the “PBM E-score of 8-mer” value was 0.229 ± 0.019.
For TGTTAACA, the “PBM E-score of 8-mer” value was 0.38 ± 0.0039.
ACCCACGG was tested, and the “PBM E-score of 8-mer” value was -0.132 ± 0.022.
In the case of GTGTGTAA, the “PBM E-score of 8-mer” value is reported as 0.214 ± 0.022.
In the case of TCTTAGCA, the “PBM E-score of 8-mer” value is reported as 0.2 ± 0.017.
With ATTCGCGA the “PBM E-score of 8-mer” value was 0.389 ± 0.0025.
With ATCGTTGA the “PBM E-score of 8-mer” value was -0.173 ± 0.031.
In the case of AGCAGGGA, the “PBM E-score of 8-mer” value is reported as 0.00886 ± 0.045.
ACAAGGTC was tested, and the “PBM E-score of 8-mer” value was 0.1572 ± 0.00086.
For ATGATAAC, the “PBM E-score of 8-mer” value was 0.0197 ± 0.036.
GGTGCGAA was tested, and the “PBM E-score of 8-mer” value was 0.48957 ± 0.00016.
For ACCGTCAC, the “PBM E-score of 8-mer” value was 0.288 ± 0.0081.
In the case of CTCATTGC, the “PBM E-score of 8-mer” value is reported as -0.166 ± 0.087.
CTGCGACA was tested, and the “PBM E-score of 8-mer” value was 0.172 ± 0.015.
ATCACCCG was tested, and the “PBM E-score of 8-mer” value was 0.194 ± 0.02.
For AAGCGTGA, the “PBM E-score of 8-mer” value was 0.401 ± 0.018.
With GCAGGGGC the “PBM E-score of 8-mer” value was -0.193 ± 0.12.
In the case of ACAATCTA, the “PBM E-score of 8-mer” value is reported as -0.0816 ± 0.0069.
With GACACATC the “PBM E-score of 8-mer” value was 0.372 ± 0.0069.
GTTCCGGA was tested, and the “PBM E-score of 8-mer” value was -0.29 ± 0.027.
With AAAGGTAC the “PBM E-score of 8-mer” value was -0.152 ± 0.021.
ACCCACAT was tested, and the “PBM E-score of 8-mer” value was 0.203 ± 0.096.
With GACATCGA the “PBM E-score of 8-mer” value was -0.0159 ± 0.0023.
In the case of GGAGAGGA, the “PBM E-score of 8-mer” value is reported as -0.1 ± 0.0036.
For TAGTGTAA, the “PBM E-score of 8-mer” value was 0.185 ± 0.072.
In the case of CTAGCACA, the “PBM E-score of 8-mer” value is reported as 0.327 ± 0.024.
In the case of AATCACAC, the “PBM E-score of 8-mer” value is reported as 0.462 ± 0.0075.
For ACGTGTGC, the “PBM E-score of 8-mer” value was 0.174 ± 0.035.
With AACACTTC the “PBM E-score of 8-mer” value was 0.442 ± 0.014.
For ACACCACC, the “PBM E-score of 8-mer” value was 0.405 ± 0.0043.
CTGTTGGA was tested, and the “PBM E-score of 8-mer” value was 0.0599 ± 0.038.
GTCGACGA was tested, and the “PBM E-score of 8-mer” value was 0.155 ± 0.015.
For ACGTGCCA, the “PBM E-score of 8-mer” value was 0.367 ± 0.031.
